This is an account of results in PubChem BioAssay (NCI).

Common to all, as to assay: NCI-60 one-dose screen, 48 h (100 = growth as untreated, 0 = no growth, -100 = all killed)
Experiment [1] deals with SR leukemia.
Experiment [2] relates to RPMI-8226 leukemia.
Experiment [3] concerns OVCAR-8 ovarian.
For experiment [4], the system named is OVCAR-5 ovarian.
The test system of experiment [5] is OVCAR-4 ovarian.
Experiment [6] relates to SK-OV-3 ovarian.
In experiment [7] the test system is IGROV1 ovarian.
Experiment [8] has as its system OVCAR-3 ovarian. The settings on record: 10 µM unless noted.
Experiment [9] deals with HS 578T breast.
Experiment [10] concerns NCI/ADR-RES ovarian.

Molecules are shown by their SMILES. “And” between values parts separate entries of the source, which are not always exact repeats. Identical values can stand only once. About 83,000 compounds went through this panel and 20% of them were active in at least one assay; those are over-represented in the sample as a whole.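 Each cell line was grown in a 96-well plate and treated with one concentration of compound for 48 hours. Values below 10 were considered active.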 The source made the active and inactive calls.

Take `COc1ccc(Nc2ncnc3ccc(-c4cncc(NS(C)(=O)=O)c4)cc23)cc1Cl`: the growth is 11.2% (inactive) in [1] (10 µM unless noted); 24.9% (inactive) in experiment [2] (10 µM unless noted); 46.2% (inactive) in [3] (10 µM unless noted); 45.1% (inactive) in [4] (10 µM unless noted); 57.5% (inactive) in [5] (10 µM unless noted); 21.6% (inactive) in experiment [6] (10 µM unless noted). Moreover, the growth in [7] (10 µM unless noted) is 3.39% (active); in [8] it was 15.2% (inactive); in [9] (10 µM unless noted) it was -3.14% (active).
`CCCCCCNC(=O)Oc1ccc(/C(=C(/CC)Cc2ccccc2)c2ccc(OCCCN(C)C)cc2)cc1`: the growth is -9.68% (active) in [1] (10 µM unless noted); 75.2% (inactive) in [2] (10 µM unless noted); 83.9% (inactive) in [3] (10 µM unless noted); 90.5% (inactive) in experiment [4] (10 µM unless noted); 81.7% (inactive) in experiment [5] (10 µM unless noted); 88.2% (inactive) in experiment [6] (10 µM unless noted). In addition, the growth in experiment [7] (10 µM unless noted) is 68.1% (inactive); in experiment [8], 95.3% (inactive); in experiment [9] (10 µM unless noted) it was 86.3% (inactive).
Consider `O=C(/C=C/c1ccc(Cl)s1)c1ccc(Cl)s1`, for which the growth in experiment [1] (10 µM unless noted) is 78.3% (inactive) and 87% (inactive); in [2] (10 µM unless noted) it was 89.9% (inactive) and 66.8% (inactive); in [3] (10 µM unless noted), 107% (inactive) and 102% (inactive); in experiment [4] (10 µM unless noted), 86.5% (inactive) and 101% (inactive); in experiment [5] (10 µM unless noted), 84.5% (inactive); in experiment [6] (10 µM unless noted) it was 94.5% (inactive) and 102% (inactive). The growth is 88.9% (inactive) in [7] (10 µM unless noted); 97.3% (inactive) and 99.3% (inactive) in [8]; 96.8% (inactive) in experiment [9] (10 µM unless noted).
As to `CC(=O)/C=C/c1ccc(OCc2ccc(Cl)cc2)cc1`, the growth in [1] (10 µM) is 98% (inactive); in [1] (100 µM) it was 30% (inactive); in [2] (10 µM), 87.9% (inactive); in experiment [2] (100 µM), 24.2% (inactive); in [3] (10 µM), 90.1% (inactive); in experiment [3] (100 µM), 34.4% (inactive). In addition, the growth in experiment [4] (10 µM) was 109% (inactive); in experiment [4] (100 µM), 75% (inactive); in [5] (10 µM) it was 101% (inactive); in experiment [5] (100 µM), 43.4% (inactive); in [6] (10 µM) it was 110% (inactive); in experiment [6] (100 µM), 38.8% (inactive). In addition, the growth was 106% (inactive) in experiment [7] (10 µM); 61.4% (inactive) in [7] (100 µM); 97.3% (inactive) in experiment [9] (10 µM); 51.9% (inactive) in [9] (100 µM); 96.5% (inactive) in experiment [10] (10 µM); 18% (inactive) in [10] (100 µM).
For the molecule `Nc1n[nH]c2cccc(C#Cc3cccc(C(=O)Nc4ccc(CN5CCOCC5)c(C(F)(F)F)c4)c3)c12`, the growth in [1] (10 µM unless noted) was 36.1% (inactive); in [2] (10 µM unless noted), 16.4% (inactive); in experiment [3] (10 µM unless noted), 12.5% (inactive); in experiment [4] (10 µM unless noted) it was 41.2% (inactive); in experiment [5] (10 µM unless noted), 47.2% (inactive); in experiment [6] (10 µM unless noted), 88.8% (inactive). For the same molecule, the growth in [7] (10 µM unless noted) is 18.6% (inactive); in experiment [8], 60.5% (inactive); in experiment [9] (10 µM unless noted) it was 29.5% (inactive).
With `Fc1ccc(NC(c2ccc(F)cc2)C2CCN(CCCCc3ccccc3)CC2)cc1` (stereo unspecified), the growth was -40.5% (active) in experiment [1] (10 µM unless noted); -17.6% (active) in experiment [2] (10 µM unless noted); -21.9% (active) in experiment [3] (10 µM unless noted); 59.1% (inactive) in [4] (10 µM unless noted); 50.6% (inactive) in experiment [5] (10 µM unless noted); 64.6% (inactive) in experiment [6] (10 µM unless noted). Moreover, the growth in experiment [7] (10 µM unless noted) was 55.9% (inactive); in [8] it was 34% (inactive); in [9] (10 µM unless noted), 71.7% (inactive).
As for `N=c1c2c(-c3ccccc3)c(-c3ccccc3)oc2ncn1NC(=O)c1cccnc1`, the growth in [1] (10 µM unless noted) is 77.7% (inactive); in [2] (10 µM unless noted), 97.5% (inactive); in experiment [3] (10 µM unless noted) it was 97.7% (inactive); in experiment [4] (10 µM unless noted), 109% (inactive); in experiment [5] (10 µM unless noted), 101% (inactive); in [6] (10 µM unless noted), 99.2% (inactive). The values for the growth in [7] (10 µM unless noted), in experiment [8] and in experiment [9] (10 µM unless noted) were 95.7% (inactive), 111% (inactive) and 103% (inactive), respectively.
Consider `CN(C)CCN1C(=O)c2c(c3c4ccccc4n4c3c3c2c2ccccc2n3C2CC(O)C(O)C4(C)O2)C1=O` (stereo unspecified), for which the growth was 5.57% (active) in [1] (10 µM unless noted); 18.5% (inactive) in experiment [2] (10 µM unless noted); 25.3% (inactive) in [3] (10 µM unless noted); 55.6% (inactive) in [4] (10 µM unless noted); 29.3% (inactive) in experiment [5] (10 µM unless noted); 25.3% (inactive) in [6] (10 µM unless noted). The figures for the growth in experiment [7] (10 µM unless noted) and in [8] were 16.5% (inactive) and 41.4% (inactive), respectively.
On to `O=C(Nc1ccc(Cl)c(Cl)c1)Nc1ccc(Cl)c(Cl)c1`, for which the growth in experiment [1] (10 µM unless noted) was -16.6% (active) and 28.9% (inactive); in experiment [2] (10 µM unless noted) it was -36.5% (active) and 10.6% (inactive); in experiment [3] (10 µM unless noted), -78.7% (active) and 23.2% (inactive); in experiment [4] (10 µM unless noted) it was -85.3% (active) and 41.8% (inactive); in experiment [5] (10 µM unless noted) it was -86.4% (active); in experiment [6] (10 µM unless noted) it was -87% (active) and 29.5% (inactive). Besides, the growth in experiment [7] (10 µM unless noted) is -86.4% (active) and 4.75% (active); in experiment [8], -95.3% (active) and 6.41% (active).
Turning to `COc1cc(Nc2nc3ccccc3cc2C(=O)Nc2ccc(F)c(F)c2)cc(OC)c1OC`, the growth in experiment [1] (10 µM unless noted) is 29.6% (inactive); in experiment [2] (10 µM unless noted), 21.8% (inactive); in experiment [3] (10 µM unless noted), 15.5% (inactive); in experiment [4] (10 µM unless noted), 63.9% (inactive); in [5] (10 µM unless noted), 23% (inactive); in experiment [6] (10 µM unless noted) it was 42.2% (inactive). Moreover, the growth is 30.8% (inactive) in experiment [7] (10 µM unless noted), 10.6% (inactive) in experiment [8] and 61.2% (inactive) in [9] (10 µM unless noted).
In the case of `CCCCCCCCCCCCCCCC(=O)O[C@@H]1[C@@H](O)[C@@H](O)C([C@H](NC(=O)[C@@H]2C[C@@H](CCC)CN2C)[C@H](C)Cl)O[C@@H]1SC` (stereo partly specified), the growth is 98.5% (inactive) in experiment [1] (10 µM unless noted); 90.9% (inactive) in experiment [2] (10 µM unless noted); 103% (inactive) in [3] (10 µM unless noted); 97.1% (inactive) in [4] (10 µM unless noted); 105% (inactive) in experiment [5] (10 µM unless noted); 98.2% (inactive) in experiment [6] (10 µM unless noted). The growth in [7] (10 µM unless noted) was 101% (inactive); in experiment [8] it was 109% (inactive); in experiment [9] (10 µM unless noted) it was 122% (inactive).
